Results: PubChem BioAssay (EPA / NIEHS)
The source made the active and inactive calls. The calls were made as follows: active = hit-call score of the fitted dose curve at least 0.9, where 1 is the maximum; inactive = score below 0.9.

Test: APR_HepG2_CellCycleArrest_1hr: Apredica 1-hour HepG2 Assay for Cell Cycle Arrest (AID 2282666)
Settings: high-content imaging, actives raise or lower the signal
Description: APR_HepG2_1hr is a cell-based, multiplexed-readout assay that uses HepG2, a human liver cell line, with measurements taken at 1 hour after chemical dosing in a 384-well plate.APR_HepG2_CellCycleArrest_1hr is one of 10 assay component(s) measured or calculated from the APR_HepG2_1hr assay. It is designed to make measurements of cell phenotype, a form of morphology reporter, as detected with fluorescence intensity signals by HCS Fluorescent Imaging technology.Data from the assay component APR_HepG2_CellCycleArrest_1hr was analyzed into 1 assay endpoint. This assay endpoint, APR_HepG2_CellCycleArrest_1hr, was analyzed with bidirectional fitting relative to DMSO as the negative control and baseline of activity. Using a type of morphology reporter, measures of all nuclear dna for gain or loss-of-signal activity can be used to understand the signaling at the pathway-level as they relate to the gene . Furthermore, this assay endpoint can be referred to as a primary readout, because this assay has produced multiple assay endpoints where this one serves a signaling function. To generalize the intended target to other relatable targets, this assay endpoint is annotated to the cell cycle intended target family, where the subfamily is arrest.
Cells were treated with dimethyl sulfoxide (DMSO) as a solvent control at a final concentration of 0.5% v/v or with compounds in DMSO with a resulting final DMSO concentration of 0.5% v/v. Compound treatment was done at concentrations of 0.39, 0.78, 1.56, 3.12, 6.24, 12.5, 25, 50, 100, and 200 uM in duplicate on each plate. Cells were treated with compounds for 1, 24, or 72 hr. Carbonyl […] m-chloro-phenylhydrazone (CCCP) and taxol were used as positive controls for mitochondrial function and cytoskeletal stability, respectively; DMSO served as the negative control for this experiment. Cells were fixed by the direct addition of 50 uL formaldehyde in Hank's Balanced Salt Solution (HBSS) to a final concentration of 3.7%. After incubation in the fixation medium for 30 min at room temperature (293-298 K), cells were rinsed twice with HBSS and treated with cell permeabilization buffer (16 uL of 0.5% Triton X-100) for 10 min at room temperature (293-298 K) before labeling. For mitochondrial membrane potential and mitochondrial measurements, pre-fixed cells were incubated with 50 uL of MitoTracker Red CMXRos (Invitrogen) at a concentration of 250 nM for 30 min before fixation. In the remaining cases, post-fixed cells were labeled by incubation with a multiplexed mixture of primary antibodies in HBSS for 60 min at room temperature (293-298 K) to detect immunoreactivity of c-Jun (1:500), phospho-histone H3 (1:100), phospho-histone H2A.x (1:200), p53 (1:400), alpha-tubulin (1:200) and Hoechst 33342 (2 ug/mL). Cells were labeled for multiplexed imaging on two separate plates: a) Hoechst 33342, MitoTracker Red, phospho-histone H3, and alpha-tubulin, and b) Hoechst 33342, phospho-histone H2A.x, and c-Jun. A final rinse with HBSS (50 uL) was performed before analysis. The primary and secondary antibodies for the proteins were phospho-histone H3 (rabbit anti-phospho-histone H3 and FITC-donkey anti-rabbit IgG), phospho-histone H2A.x (mouse anti-phospho-histone H2A.x and FITC-donkey anti-mouse IgG), c-Jun (rabbit anti-phospho-c-Jun and Cy3-donkey anti-rabbit IgG), p53 (sheep anti-p53 and Cy5-donkey anti-sheep IgG), alpha-tubulin (mouse anti-alpha-tubulin and Cy5-donkey anti-mouse IgG). These antibodies are available as the CellCiphr HepG2 assay kit (Millipore).Digital images of each well were captured using a Cellomics ArrayScan VTI (Thermo Scientific Cellomics) (0.8 NA objective, 0.63x optical coupler, and XF-93 filter set) at 20x magnification. The images were acquired using the autofocus feature of the ArrayScan instrument, which entails the following steps. First, the camera focuses on channel 1 (Hoechst 33342), where nuclei are identified. Second, a Z offset of 1 um is used for capturing mitochondria (MitoTracker Red). […]

Row | Compound | outcome
1 | S=C1NCCN1 | inactive
2 | CCOP(=S)(OCC)OC(Cl)C(Cl)(Cl)Cl (stereo not given) | inactive
3 | CCOC(=O)CC(SP(=O)(OC)OC)C(=O)OCC (stereo not given) | inactive
4 | CCOP(=O)(OCC)Oc1cc(C)nc(C(C)C)n1 | inactive
5 | O=[N+]([O-])c1cc(C(F)(F)F)c(Cl)c([N+](=O)[O-])c1Nc1ncc(C(F)(F)F)cc1Cl | inactive
6 | CC(Oc1cccc(Cl)c1)C(=O)O (stereo not given) | inactive
7 | CCOP(=S)(OCC)SCCSCC | inactive
8 | CCCCN(CC)c1c([N+](=O)[O-])cc(C(F)(F)F)cc1[N+](=O)[O-] | inactive
9 | CCOP(=S)(OCC)Oc1cc(C)nc(C(C)C)n1 | inactive
10 | CN(C)C(=O)Nc1cccc(C(F)(F)F)c1 | inactive
11 | CC(C1CC1)C(O)(Cn1cncn1)c1ccc(Cl)cc1 (stereo not given) | inactive
12 | CON=C(C(=O)OC)c1ccccc1CON=C(C)c1cccc(C(F)(F)F)c1 | inactive
13 | CCOP(=O)(SC(C)CC)N1CCSC1=O (stereo not given) | inactive
14 | CC(C)N(C(=O)SCC(Cl)=C(Cl)Cl)C(C)C | inactive
15 | Cc1cc(C2CC2)nc(Nc2ccccc2)n1 | inactive
16 | CCOP(=S)(OCC)Oc1ccc([N+](=O)[O-])cc1 | inactive
17 | CCc1cccc(CC)c1N(COC)C(=O)CCl | inactive
18 | CSC1=N[C@@](C)(c2ccccc2)C(=O)N1Nc1ccccc1 | inactive
19 | O=c1ccc(=O)[nH][nH]1 | inactive
20 | CN(C)NC(=O)CCC(=O)O | inactive

Row | Compound | outcome
21 | C#CCC1=C(C)C(OC(=O)C2C(C=C(C)C)C2(C)C)CC1=O (stereo not given) | inactive
22 | COP(=O)(OC)SCn1c(=O)oc2cc(Cl)cnc21 | inactive
23 | Cc1nn(-c2cc(NS(C)(=O)=O)c(Cl)cc2Cl)c(=O)n1C(F)F | inactive
24 | CNC(=O)Oc1cccc2c1OC(C)(C)O2 | inactive
25 | CCCSP(=O)(OCC)Oc1ccc(Br)cc1Cl (stereo not given) | inactive
26 | CCCSP(=O)(OCC)SCCC | inactive
27 | Nc1c(Cl)cc([N+](=O)[O-])cc1Cl | inactive
28 | CCCOCC(=Nc1ccc(Cl)cc1C(F)(F)F)n1ccnc1 | inactive
29 | C[N+]1(C)CCCCC1 | inactive
30 | Nc1nc(N)nc(NC2CC2)n1 | inactive
31 | CCOP(=O)(NC(C)C)Oc1ccc(SC)c(C)c1 (stereo not given) | inactive
32 | CSc1nnc(C(C)(C)C)c(=O)n1N | inactive
33 | CN1COCN(Cc2cnc(Cl)s2)C1=N[N+](=O)[O-] | inactive
34 | C=C(C)[C@H]1Cc2c(ccc3c2O[C@@H]2COc4cc(OC)c(OC)cc4[C@@H]2C3=O)O1 | inactive
35 | CCC(=NOC/C=C/Cl)C1=C(O)CC(C2CCOCC2)CC1=O (stereo not given) | inactive
36 | CCC(CC)Nc1c([N+](=O)[O-])cc(C)c(C)c1[N+](=O)[O-] | inactive
37 | O=C(O)c1cc(Oc2ccc(C(F)(F)F)cc2Cl)ccc1[N+](=O)[O-] | inactive
38 | CCNc1nc(Cl)nc(NC(C)(C)C#N)n1 | inactive
39 | CCOC(=O)COc1cc(-c2nn(C)c(OC(F)F)c2Cl)c(F)cc1Cl | inactive
40 | CC(=NC#N)N(C)Cc1ccc(Cl)nc1 | inactive
